# Reference: PubChem BioAssay (NCI)
# The panel holds about 83,000 compounds, 20% with a hit somewhere; the sample as a whole holds those more often.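 Single-concentration screen, 48 h exposure, 96-well plates. Endpoint: percent growth. Below 10 = active.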 Values without a mark were called inactive. Active and inactive are the calls of the source.
# Legend:
# Assay in all cases: NCI-60 one-dose screen, 48 h (100 = growth as untreated, 0 = no growth, -100 = all killed)
# Details in all cases: 10 µM unless noted
# [1] = test system: SK-MEL-2 melanoma
# [2] = test system: EKVX NSCLC
# [3] = test system: SN12C renal
# [4] = test system: UO-31 renal
# [5] = test system: TK-10 renal
# [6] = test system: ACHN renal
# [7] = test system: A498 renal
# [8] = test system: CCRF-CEM leukemia
# [9] = test system: MOLT-4 leukemia
# [10] = test system: SR leukemia
Structure (SMILES),growth [1],growth [2],growth [3],growth [4],growth [5],growth [6],growth [7],growth [8],growth [9],growth [10]
COC(=O)/C=C/c1cc(OC(C)=O)c2c(c1)C(C(=O)OC)C(c1ccc(OC(C)=O)c(OC(C)=O)c1)O2 (centres undefined),25%,44.4%,23.6%,35.2%,44.7%,34.4%,3.78% (active),9.72% (active),15.3%,8.61% (active)
CSc1nc(-c2ccco2)c2c(N)[nH]nc2n1,99.3%,81.2%,109%,88.3%,105%,101%,66.4%,111%,82.7%,76.1%
C#Cc1cccc(Nc2ncnc3ccc(NC(=O)c4ccccc4)cc23)c1,85.3%,52.3%,76.6%,56%,26.1%,39.6%,65.4%,89.7%,,61.8%
CC(C)C[C@H](C(=O)O)N(C)C(=O)[C@@H]1CCCN1C(=O)[C@H](C)OC(=O)[C@H](CCC(N)=O)NC(=O)[C@@H]1CCC(=O)N1,110%,94.1%,97.1%,88.3%,105%,106%,107%,102%,111%,94.4%
C=C(C)[C@@H]1CC[C@]2(C(=O)N=C=S)CC[C@]3(C)[C@H](CC[C@@H]4[C@@]5(C)CCC(=O)C(C)(C)[C@@H]5CC[C@]43C)[C@@H]12,27.3%,32.4%,19.2%,34.8%,42.3%,27.6%,25.3%,28.1%,25.6%,27.6%
CNCc1cccc2c1OCCOCCOCCN(CCN1CCOCC1)S(=O)(=O)c1ccc(cc1)-c1cnc(N)c(n1)C(=O)N2,60.9%,74.8%,68.4%,55.6%,43.9%,36.7%,44.4%,18%,-1.99% (active),7.93% (active)
O=C(/C(=C\c1c(-c2ccccc2)[nH]c2ccccc12)S(=O)(=O)c1ccccc1)c1ccccc1,35.8%,28.7%,82%,60.9%,78.2%,48.7%,54.3%,21%,3.71% (active),15.1%
O=C(CCl)N1CCCc2ccccc21,110%,96.4%,93.8%,82.8%,102%,101%,94.5%,96.8%,93.5%,101%
COc1cc(C2CC(c3ccc(Nc4nc(NCCO)nc(NCCO)n4)cc3)=NN2c2cc(Cl)cc(Cl)c2)cc(OC)c1OC (centres undefined),85%,35.2%,13.1%,49.4%,-25.7% (active),67.3%,96.8%,19.3%,16.3%,-9.38% (active)
N#Cc1c(-c2ccc(F)cc2)c(C#N)c2c(C#N)c(N)nn2c1N,102%,96.8%,104%,75.4%,86.4%,95.7%,93.7%,104%,85.9%,93.7%
COc1cc(NCC(=O)Nc2cc(Nc3cccc(C(F)(F)F)c3)ncn2)c(Cl)c(OC)c1Cl,89.5%,90.6%,101%,64.2%,101%,95.7%,71.5%,72.5%,76.2%,72.2%
COc1ccc(-c2nnc(N3CCN(C(=O)CN4CCN(c5ccccc5)CC4)CC3)nc2-c2ccc(OC)cc2)cc1,38.1%,13%,7.79% (active),26.9%,55.3%,26.1%,48%,9.28% (active),-25.7% (active),-32.5% (active)
O=C(N/N=C/C[C@@H]1[C@@H](/C=C/[C@@H](O)COc2cccc(Cl)c2)[C@H](O)C[C@@H]1O)c1ccncc1,102%,98.4%,102%,89.5%,73.2%,101%,97.9%,98%,83.7%,92.3%
NS(=O)(=O)c1ccc(-n2nc(-c3ccccc3)ccc2=O)cc1,101%,118%,97.7%,91.9%,132%,108%,102%,95.6%,96.4%,83.9%
C=C1C(=O)O[C@H]2[C@H]1CC/C(COC(=O)CCCCCCCC(=O)OC/C1=C/CC[C@@]3(C)O[C@H]3[C@H]3OC(=O)C(=C)[C@@H]3CC1)=C\CC[C@@]1(C)O[C@@H]21,59.9%,18.5%,4.85% (active),-22.1% (active),3.41% (active),-24.8% (active),109%,5.92% (active),2.39% (active),0.728% (active)
O=C(/C(=C/c1ccc([N+](=O)[O-])cc1)SCc1ccc(F)cc1)c1ccc(Cl)cc1,88.5%,57.7%,56%,44.8%,97.2%,60.7%,70.9%,6.19% (active),7.7% (active),0.0981% (active)
NC(=O)CN1C(=O)c2ccccc2C1=O,108%,104%,97.7%,90.4%,103%,105%,92%,96.6%,99.1%,87.8%
COC(=O)/C=C1\SC(=Nc2cccc(Cl)c2)N(CCc2c[nH]c3ccccc23)C1=O,40.6%,71.9%,44.5%,58.5%,73.4%,63.9%,61.5%,5.03% (active),-17.6% (active),-7.91% (active)
O=C(/C(=C/c1ccc([N+](=O)[O-])cc1)SCc1ccc(Cl)cc1)c1ccc(F)cc1,81.3%,59.7%,45.9%,45.8%,94.7%,54%,70.5%,4.66% (active),7.69% (active),0.569% (active)
O=C(Nc1nc(-c2ccccc2)cs1)c1cc(-c2ccc(Br)cc2)nc2ccccc12,67%,41.2%,54.9%,17.2%,63.2%,55.4%,-55.9% (active),20.9%,24%,19.5%
O=CN1N=C(c2ccc3c(c2)OCO3)CC1c1cccc(Nc2ccnc3cc(C(F)(F)F)ccc23)c1 (centres undefined),76.1%,75.2%,88.9%,63.7%,76.9%,85.8%,72.5%,66.5%,53.4%,29.9%
CCCCC(=O)Nc1c(C(=O)Nc2ccccc2)sc2nc3c(cc12)C(OC(=O)CCCC)CCC3 (centres undefined),93.8%,91.9%,96.9%,89%,98.2%,115%,64.7%,69.8%,75.9%,-10.6% (active)
CC1CCCN(CCCCCOc2ccc3oc4ccc(Cl)cc4c(=O)c3c2)C1 (centres undefined),96.7%,78.3%,74.6%,70.7%,92%,89.4%,76.3%,72.8%,48.5%,21%
COC(=O)c1cc2c3c(cc(O)c2[nH]1)N(C(=O)C1Cc2cc(OC)c(OC)c(OC)c2N1)CC3CCl (centres undefined),-43% (active),-31.5% (active),-88.9% (active),-97.8% (active),-89.5% (active),-56.1% (active),-42.8% (active),5.91% (active),-11.7% (active),8.12% (active)
COc1ccc(-c2[nH]c3ccccc3c2C=C(C#N)C#N)cc1,-14.5% (active),12.4%,44.6%,59.1%,35.5%,43%,-7.34% (active),-5.77% (active),-14.2% (active),-27.8% (active)
CCCCN(CCCC)CC(CN(CC)CC)OC(=O)Nc1ccccc1 (centres undefined),99.4%,91.7%,94.4%,69.7%,85.5%,99.2%,117%,98.1%,80.8%,86.3%
